Measurements from PubChem BioAssay.
Where “and” joins values, the source holds several entries; their conditions need not be identical. Equal values may be shown once. For some assays here: Potency and affinity values are given separately. Where a structure was tested more than once in an assay, its records may differ in their call. Calls of active or inactive are those of the source. Entries that show only a call come without a potency. Unless noted, how the calls were made is not given here.

Columns and labels:
[1] = antimalarial activity against Dd2 strain (AID 2302;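 active means growth inhibition above 50% at the single 2 µM test dose, taken to imply half-maximal potency below 2 µM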); conditions: P. falciparum Dd2 in RBCs, LDH growth readout, 72 h; at 2 µM; stronger effect = higher value
[2] = human hepatoma cell viability loss – ATP luminescence, cytotoxicity control for P. falciparum antimalarial project, primary screen (AID 2303;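 active means inhibition above 50%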); conditions: HepG2 viability, 24-48 h, at 10 µM, stronger effect = higher value
[3] = biological target: L-lactate dehydrogenase (Plasmodium falciparum (isolate CDC / Honduras)) (UniProt Q27743); assay: PfLDH activity inhibition – cell lysate, 3D7 strain, counter-screen for P. falciparum growth inhibition project (AID 2304); conditions: P. falciparum 3D7 crude extract, LDH APAD/NBT absorbance; at 2 µM; stronger effect = higher value
[4] = inhibition of 3D7 malaria parasite growth – strain 3D7 (AID 2306); conditions: P. falciparum 3D7 erythrocytic growth, LDH absorbance, 72 h; at 2 µM; stronger effect = higher value
[5] = biological target: Calcium-dependent protein kinase 1 (Plasmodium falciparum (isolate 3D7)) (UniProt P62344); assay: PfCDPK1 kinase inhibitors, biochemical, TCAMS library (AID 1159585; cut-off not given, nearly all actives have IC50 up to about 0.98 µM;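 further: inhibitors leave more ATP so luminescence rises with inhibition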); conditions: recombinant PfCDPK1, Kinase-Glo ATP depletion luminescence
[6] = biological target: Plasmodium falciparum protein kinase 6 (PK6, PF3D7_1337100) (UniProt Q8IDW1); assay: PfPK6 kinase inhibitors, biochemical, TCAMS library (AID 1159586); conditions: recombinant PfPK6, Kinase-Glo ATP depletion luminescence
[7] = biological target: Protein kinase 7 (PK7), Plasmodium falciparum 3D7 (PF3D7_0213400) (UniProt Q7YTF7); assay: inhibition of Plasmodium PK7 catalytic activity – biochemical, TCAMS antimalarial set, Kinase-Glo luminescence (AID 1159587); conditions: recombinant PfPK7, Kinase-Glo ATP depletion luminescence
[8] = biological target: Calcium-dependent protein kinase 4 (Plasmodium falciparum (isolate 3D7)) (UniProt Q8IBS5); assay: PfCDPK4 kinase inhibitors, biochemical, TCAMS library (AID 1159588; cut-off not given, nearly all actives have IC50 up to about 0.91 µM); conditions: recombinant PfCDPK4, Kinase-Glo ATP depletion luminescence
Sequence of Calcium-dependent protein kinase 4 (Plasmodium falciparum (isolate 3D7)) (Q8IBS5 whole entry, looked up): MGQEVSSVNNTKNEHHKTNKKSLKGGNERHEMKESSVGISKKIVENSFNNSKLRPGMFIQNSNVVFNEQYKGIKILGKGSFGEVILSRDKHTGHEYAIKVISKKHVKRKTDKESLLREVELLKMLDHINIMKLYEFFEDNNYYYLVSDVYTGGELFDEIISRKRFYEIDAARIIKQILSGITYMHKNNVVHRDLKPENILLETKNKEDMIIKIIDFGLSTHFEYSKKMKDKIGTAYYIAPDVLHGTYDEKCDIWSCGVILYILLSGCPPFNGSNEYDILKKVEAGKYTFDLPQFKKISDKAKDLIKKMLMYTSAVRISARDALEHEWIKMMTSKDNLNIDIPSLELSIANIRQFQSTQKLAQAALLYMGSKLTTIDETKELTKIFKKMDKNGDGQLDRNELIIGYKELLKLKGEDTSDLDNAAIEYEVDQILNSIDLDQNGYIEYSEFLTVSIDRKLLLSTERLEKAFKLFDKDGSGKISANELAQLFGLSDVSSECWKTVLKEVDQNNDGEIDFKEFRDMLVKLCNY

Sequence of L-lactate dehydrogenase (Plasmodium falciparum (isolate CDC / Honduras)) (Q27743 whole entry, looked up): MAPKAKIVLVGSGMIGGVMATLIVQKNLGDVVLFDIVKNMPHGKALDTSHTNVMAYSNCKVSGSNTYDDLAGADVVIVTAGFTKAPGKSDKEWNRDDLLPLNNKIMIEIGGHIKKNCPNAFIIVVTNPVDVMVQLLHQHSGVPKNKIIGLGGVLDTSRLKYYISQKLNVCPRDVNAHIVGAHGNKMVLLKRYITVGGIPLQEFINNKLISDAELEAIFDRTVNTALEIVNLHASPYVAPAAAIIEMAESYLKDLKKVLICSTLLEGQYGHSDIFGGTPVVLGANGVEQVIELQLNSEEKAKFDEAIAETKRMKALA
Sequence of Protein kinase 7 (PK7), Plasmodium falciparum 3D7 (PF3D7_0213400) (Q7YTF7 1-343): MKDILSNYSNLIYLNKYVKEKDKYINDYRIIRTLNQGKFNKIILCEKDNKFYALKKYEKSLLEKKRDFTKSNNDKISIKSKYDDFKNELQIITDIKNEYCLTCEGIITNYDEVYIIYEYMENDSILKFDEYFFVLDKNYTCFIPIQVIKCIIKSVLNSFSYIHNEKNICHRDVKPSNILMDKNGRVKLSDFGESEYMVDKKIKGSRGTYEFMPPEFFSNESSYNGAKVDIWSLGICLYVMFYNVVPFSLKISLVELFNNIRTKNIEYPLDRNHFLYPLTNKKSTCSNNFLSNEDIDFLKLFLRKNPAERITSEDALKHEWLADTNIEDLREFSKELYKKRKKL
Sequence of Calcium-dependent protein kinase 1 (Plasmodium falciparum (isolate 3D7)) (P62344 whole entry, looked up): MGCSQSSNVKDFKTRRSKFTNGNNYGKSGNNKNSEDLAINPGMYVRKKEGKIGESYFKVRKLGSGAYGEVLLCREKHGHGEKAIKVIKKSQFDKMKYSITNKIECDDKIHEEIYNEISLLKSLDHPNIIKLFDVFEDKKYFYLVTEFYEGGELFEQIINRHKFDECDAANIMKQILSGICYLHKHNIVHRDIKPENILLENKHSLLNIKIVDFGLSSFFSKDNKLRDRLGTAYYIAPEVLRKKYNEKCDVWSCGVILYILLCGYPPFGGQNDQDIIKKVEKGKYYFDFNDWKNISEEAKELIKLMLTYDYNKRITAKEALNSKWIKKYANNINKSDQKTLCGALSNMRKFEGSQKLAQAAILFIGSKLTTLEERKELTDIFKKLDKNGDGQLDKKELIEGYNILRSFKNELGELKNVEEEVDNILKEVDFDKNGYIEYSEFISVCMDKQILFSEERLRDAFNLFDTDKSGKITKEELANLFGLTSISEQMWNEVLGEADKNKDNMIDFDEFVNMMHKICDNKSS
Sequence of Plasmodium falciparum protein kinase 6 (PK6, PF3D7_1337100) (Q8IDW1 1-305): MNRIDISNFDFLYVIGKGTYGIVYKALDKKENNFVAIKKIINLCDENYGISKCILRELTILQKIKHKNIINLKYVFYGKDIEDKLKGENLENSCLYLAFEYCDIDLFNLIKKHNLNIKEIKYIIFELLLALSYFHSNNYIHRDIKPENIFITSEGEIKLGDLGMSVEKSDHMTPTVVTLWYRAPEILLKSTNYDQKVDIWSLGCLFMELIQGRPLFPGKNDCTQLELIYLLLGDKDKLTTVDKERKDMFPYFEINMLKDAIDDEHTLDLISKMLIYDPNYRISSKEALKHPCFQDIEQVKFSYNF

Compound | growth inhibition [1] | inhibition [2] | inhibition [3] | growth inhibition [4] | outcome [5] | outcome [6] | outcome [7] | outcome [8]
CCCOc1cccc(C(=O)N[C@@H](Cc2ccccc2)[C@H](O)CNCc2cccc(OC)c2)c1 | 18% (inactive) | 14% (inactive) | -3% (inactive) | 102% (active) | inactive | inactive | inactive | inactive
Cc1cc(OCc2ccncc2)cc2c1C(=O)CC(C)(C)O2 | 0% (inactive) | -5% (inactive) | -5% (inactive) | 99% (active) | inactive | inactive | inactive | inactive
Cc1cccc(C=NNc2cc(C)nc3ccc(F)cc23)n1 | 45% (inactive) | 1% (inactive) | 3% (inactive) | 95% (active) | inactive | inactive | inactive | inactive
NC(=O)COc1cccc2c1CCN(CCN1CCC(NC(=O)c3ccc(-c4ccc(Cl)cc4)cc3)CC1)C2 | 6% (inactive) | 44% (inactive) | -1% (inactive) | 92% (active) | inactive | inactive | inactive | inactive
O=C(Nc1cccc(CN2CCN(Cc3ccc(O)cc3)CC2)c1)c1ccc(Cl)c(Cl)c1 | 95% (active) | 30% (inactive) | 2% (inactive) | 102% (active) | inactive | inactive | inactive | inactive
CC(=O)Nc1cccc(C(=O)Nc2cccc(-c3cccc(-c4nc5ccccc5[nH]4)c3)c2)c1 | 66% (active) | 41% (inactive) | -5% (inactive) | 100% (active) | inactive | inactive | inactive | inactive
CN1CCN(c2cccc(-c3nnc(-c4cccc(OCC(=O)NCc5ccc(C(F)(F)F)cc5)c4)o3)c2)CC1 | 86% (active) | 10% (inactive) | -4% (inactive) | 98% (active) | inactive | inactive | inactive | inactive
COc1ccc(CN(C)CCCSc2ccc(NC(=O)c3cccc4c(=O)cc(-c5ccccc5)[nH]c34)cc2)cc1OC | 94% (active) | 15% (inactive) | -6% (inactive) | 93% (active) | inactive | inactive | inactive | inactive
COCc1cccc(-c2cc(-c3ccc(S(C)(=O)=O)cc3)cnc2N)c1 | 88% (active) | 10% (inactive) | -2% (inactive) | 98% (active) | inactive | inactive | inactive | inactive
COc1cccc(NC(=O)c2ccc(NCCCN3CC(C)CC(C)C3)c([N+](=O)[O-])c2)c1 (stereo unspecified) | 68% (active) | 14% (inactive) | -4% (inactive) | 100% (active) | inactive | inactive | inactive | inactive
O=C1Nc2cccc3c2C1(CCCCN1CCC(c2cc4ccncc4[nH]2)CC1)CCC3 (stereo unspecified) | -2% (inactive) and -4% (inactive) | -1% (inactive) and -8% (inactive) | -3% (inactive) | 97% (active) and 99% (active) | inactive | inactive | inactive | inactive
N#CC(c1ccc(Br)cc1)c1ccc2c(C(F)(F)F)cc(C(F)(F)F)nc2n1 (stereo unspecified) | 98% (active) | 75% (active) | -2% (inactive) | 101% (active) | inactive | inactive | inactive | inactive
CC(CN(C)C)C(=O)Nc1ccc(-c2cccc(-c3nc4ccccc4[nH]3)c2)cc1 (stereo unspecified) | 57% (active) | 68% (active) | 4% (inactive) | 99% (active) | inactive | inactive | inactive | inactive
CC1(C)N=C(N)N=C(N)N1c1ccc2ccccc2c1 | -1% (inactive) | 48% (inactive) | -2% (inactive) | 95% (active) | inactive | inactive | inactive | inactive
Cc1cc(NN=Cc2ccc(Cl)cc2)c2ccccc2n1 | 87% (active) | 5% (inactive) | -3% (inactive) | 100% (active) | inactive | inactive | inactive | inactive
COc1ccc(NC(=O)C2c3ccccc3C(=O)N(CC(C)C)C2c2cccs2)cc1OC (stereo unspecified) | 98% (active) | 6% (inactive) | 3% (inactive) | 100% (active) | inactive | inactive | inactive | inactive
O=C(Nc1ccc(CN2CCN(S(=O)(=O)c3ccc(Cl)s3)CC2)cc1)c1cccs1 | 87% (active) | 14% (inactive) | 2% (inactive) | 92% (active) | inactive | inactive | inactive | inactive
NOCCCOc1ccc(Cl)cc1 | 0% (inactive) | 12% (inactive) | 0% (inactive) | 98% (active) | inactive | inactive | inactive | inactive
N#Cc1ccc2c(c1)CN(CCC1CCC(NC(=O)/C=C/c3c[nH]c4ccccc34)CC1)CC2 (stereo unspecified) | 24% (inactive) and 27% (inactive) | 10% (inactive) and 20% (inactive) | -3% (inactive) and -9% (inactive) | 92% (active) and 97% (active) | inactive | inactive | inactive | inactive

Compound | growth inhibition [1] | inhibition [2] | inhibition [3] | growth inhibition [4] | outcome [5] | outcome [6] | outcome [7] | outcome [8]
CC(C)C(C)(C#N)NC(=O)CSc1nc2ccc([N+](=O)[O-])cc2s1 (stereo unspecified) | 81% (active) | -11% (inactive) | 3% (inactive) | 95% (active) | inactive | inactive | inactive | inactive
CC(C)c1ccc(CN2CCCCC(NC(=O)c3cc(-c4ccccc4Cl)cs3)C2)cc1 (stereo unspecified) | 64% (active) | 8% (inactive) | 3% (inactive) | 100% (active) | inactive | inactive | inactive | inactive
Oc1ccc(CCNc2nc(NCCCOc3ccccc3-c3ccc(F)cc3)nc(N3CCNCC3)n2)cc1 | 8% (inactive) | 30% (inactive) | -1% (inactive) | 85% (active) | inactive | inactive | inactive | inactive
O=C(Nc1ccncc1)c1cn(-c2ccccc2)nc1-c1cccs1 | 10% (inactive) | 7% (inactive) | 4% (inactive) | 98% (active) | inactive | inactive | inactive | inactive
COc1ccc(-n2ccnc2SCC(=O)Nc2cc(C)ccc2C)c(OC)c1 | 93% (active) | 2% (inactive) | -3% (inactive) | 94% (active) | inactive | inactive | inactive | inactive
CN(C)C(=O)C(CC(=O)NCc1ccccc1Cl)N(C)C (stereo unspecified) (tested in a mixture with another compound) | 2% (inactive) | 7% (inactive) | -3% (inactive) | 96% (active) | inactive | inactive | inactive | inactive
COc1ccc2nccc([C@@H](O)CN3CCC(NCc4ccc5nnsc5c4)CC3)c2c1 | 0% (inactive) | 16% (inactive) | 5% (inactive) | 99% (active) | inactive | inactive | inactive | inactive
COc1cccc(-c2ccc3ccnc(N)c3c2)c1 | 93% (active) | 40% (inactive) | 0% (inactive) | 101% (active) | inactive | inactive | inactive | inactive
COc1ccc(Cn2c(SCc3ccc(C)cc3)nc3cc(OC)c(OC)cc3c2=N)cc1Cl | 7% (inactive) | 50% (active) | 5% (inactive) | 92% (active) | inactive | inactive | inactive | inactive
Cn1nc(-c2ccc(CN[C@@H]3CCc4ccc(O)cc43)cc2)c2cnc(NCCCN3CCCC3)nc21 | 61% (active) | 8% (inactive) | 2% (inactive) | 101% (active) | inactive | inactive | inactive | inactive
Cc1ccc2c(NN=Cc3cccc(F)c3)cc(C)nc2c1 | 66% (active) | 34% (inactive) | -2% (inactive) | 96% (active) | inactive | inactive | inactive | inactive
COc1ccc2ncc(F)c(CCN3CCC(CNC(=O)C(=O)c4c[nH]c5ccccc45)CC3)c2n1 | 99% (active) | 48% (inactive) | -6% (inactive) | 103% (active) | inactive | inactive | inactive | inactive
CN1CCC(NCc2cccc(-c3cccc(-c4nc5ccc(C(F)(F)F)cc5[nH]4)c3)c2)CC1 | 101% (active) | 35% (inactive) | -1% (inactive) | 101% (active) | inactive | inactive | inactive | inactive
Cc1cc(O)c(-c2cc(C(=O)Nc3cccnc3)[nH]n2)cc1C | 97% (active) | 12% (inactive) | -7% (inactive) | 97% (active) | inactive | inactive | inactive | inactive
COc1ccc2ncc(F)c(C(O)CN3CCC(NCc4ccc5c(n4)NC(=O)CO5)CC3)c2c1 (stereo unspecified) | 51% (active) and 88% (active) | 6% (inactive) and 51% (active) | 3% (inactive) and -2% (inactive) | 99% (active) and 100% (active) | inactive | inactive | inactive | inactive
CC(C)(C)NC(=O)COC(=O)c1c2c(nc3ccccc13)C(=Cc1ccc3c(c1)OCO3)CCC2 | 82% (active) | 7% (inactive) | -4% (inactive) | 90% (active) | inactive | inactive | inactive | inactive
O=C(NCCCCN1CCCC2c3ccc(O)cc3CCC21)c1ccc(-c2ccccc2)cc1 (stereo unspecified) | 25% (inactive) and 7% (inactive) | 32% (inactive) and 26% (inactive) | -8% (inactive) and 3% (inactive) | 96% (active) | inactive | inactive | inactive | inactive
C[C@H](Cc1ccc(C[C@@H](C)NCC(O)c2cc(Cl)c(N)c(Cl)c2)cc1)NCC(O)c1cc(Cl)c(N)c(Cl)c1 (stereo partly specified) | 50% (active) | 26% (inactive) | -3% (inactive) | 98% (active) | inactive | inactive | inactive | inactive
